PfHsp90 set2: reduces growth (ATP signal) of yeast expressing P. falciparum Hsp90. inhibition, % at 9.4 µM. S. cerevisiae expressing PfHsp90, BacTiter-Glo ATP, 48 h; yeast lacking PDR1 and PDR3 efflux regulators. 0.32% of 310,000 active;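 active means every replicate shows inhibition above about 80%, whatever the replicate mean, limit read from the data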
TIM10 inh: TIM10 yeast growth inhibition; S. cerevisiae TIM10 strain growth, BacTiter-Glo luminescence, 24 h; 1.4% of 330,000 active; inhibition, % at 10 µM; AID 463195;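 active means inhibition of 40% or more at the single tested concentration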;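 further: wild-type TIM10 isogenic control strain grown at permissive 25 °C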
tim10-1 inh: tim10-1 yeast growth inhibition; S. cerevisiae tim10-1 ts strain growth, BacTiter-Glo, 24 h; inhibition, % at 20 µM; 2.2% of 330,000 active; AID 463190;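 active means inhibition of at least 40%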;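 further: mutant grown at 25 °C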
Rce1 inh: yeast Ras-converting enzyme inhibition. Q03530. yeast membranes, quenched prenylated peptide cleavage fluorescence. calls only. 0.27% of 290,000 active. AID 2563;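 active means fall in fluorescence gain of 50% or more versus controls, with final raw signal at or below 3038400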
Target sequence (Q03530 whole entry, looked up): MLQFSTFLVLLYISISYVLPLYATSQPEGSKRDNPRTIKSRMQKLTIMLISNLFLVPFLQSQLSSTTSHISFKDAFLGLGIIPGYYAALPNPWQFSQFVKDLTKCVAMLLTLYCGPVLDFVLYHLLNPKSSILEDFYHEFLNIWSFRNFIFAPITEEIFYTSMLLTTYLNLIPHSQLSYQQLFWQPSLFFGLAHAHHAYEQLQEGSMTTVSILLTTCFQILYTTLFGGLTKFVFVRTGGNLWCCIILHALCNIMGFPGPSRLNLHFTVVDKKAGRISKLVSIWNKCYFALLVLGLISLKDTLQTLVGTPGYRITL
tim23-1 inh: growth inhibitors of tim23-1 mutant yeast | S. cerevisiae tim23-1 growth, BacTiter-Glo luminescence, 24 h | inhibition, % at 20 µM | 1.3% of 330,000 active | AID 463212;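 active means growth inhibition of the mutant yeast at or above 50%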;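 further: temperature-sensitive mutant grown at 25 °C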
tim10-1 confirm: confirmation of tim10-1 mutant yeast growth inhibitors; shares compounds with tim10-1 inh; S. cerevisiae tim10-1 ts strain growth, BacTiter-Glo, 24 h; inhibition, % at 20 µM; 56% of 7,400 active;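 active means inhibition of yeast growth at or above a set limit in either of two repeat tests at 20 µM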;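 further: tim10-1 mutant grown at permissive 25 °C to find synthetic lethal compounds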
tim10 confirm: confirmation of TIM10 yeast growth inhibitors; shares compounds with TIM10 inh; 63% of 4,600 active; inhibition, % at 10 µM; AID 463215; S. cerevisiae tim10 strain growth, BacTiter-Glo luminescence, 24 h;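 active means inhibition of yeast growth at or above a set limit in either of two replicates at 10 µM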; further: this counterscreen used the strain with wild-type TIM10
tim23-1 confirm: confirmation of tim23-1 mutant yeast growth inhibitors | shares compounds with tim23-1 inh | 83% of 4,400 active | S. cerevisiae tim23-1 growth, BacTiter-Glo luminescence, 24 h | inhibition, % at 20 µM;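 active means inhibition above about 39% in either of two replicate wells at 20 µM, limit read from the data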;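 further: temperature-sensitive tim23-1 mutant grown at 25 °C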
Each line names hits and unclear results; the compound was inactive in the other large screens (follow-up assays come after a bar, where shown). Shown are actives, neighbours in structure and some others; about 3.7% of the full set was active somewhere.

COc1ccc2c(c1)-c1nc(NC(=O)c3ccco3)sc1CC2	tim10-1 inh 58, tim23-1 inh 57 | tim10-1 confirm 53 | tim23-1 confirm 61
COCC(=O)N[C@@H]1c2cc(OC)c(OC)cc2C[C@H]1OCc1ccccc1	none (no result: Rce1 inh)
CC1(C)CC(=O)C=C(NC2=CC3OC(c4ccccc4)OCC3OC2=O)C1 (configuration not stated)	TIM10 inh 59.3, tim10-1 inh 68.3, tim23-1 inh 59.5 | tim10-1 confirm 58.0 | tim10 confirm inactive | tim23-1 confirm 56.0
C=CCNC(=O)c1cc2sccc2n1C	none
Fc1ccc(CCNC(=S)Nc2ccc(F)c(Cl)c2)cc1	TIM10 inh 40.9, tim10-1 inh 51.5, tim23-1 inh 54.8 | tim10-1 confirm 66.5 | tim10 confirm inactive | tim23-1 confirm 74.6
O=c1c2ccccc2nc2c3ccccc3c(NCc3cccnc3)nn12	TIM10 inh 49.1, tim10-1 inh 53.9 | tim10-1 confirm 63.9 | tim10 confirm 51.1
N/C(=N/OC(=O)c1ccccc1Cl)c1ncc([N+](=O)[O-])s1	TIM10 inh 61.8, tim10-1 inh 49.0, tim23-1 inh 54.7 | tim10-1 confirm 50.1 | tim10 confirm 73.3 | tim23-1 confirm inactive
O=c1c2c([N+](=O)[O-])cc([N+](=O)[O-])cc2sn1-c1ccc(Br)cc1	tim10-1 inh 85, tim23-1 inh 54 (no result: Rce1 inh) | tim10-1 confirm 93 | tim23-1 confirm 70
O=C(NCC1COc2ccccc2O1)c1cc(S(=O)(=O)N2CCOCC2)ccc1F (configuration not stated)	none (no result: PfHsp90 set2, Rce1 inh)
Cc1ccc(NC(=O)c2cc3ccccc3o2)cc1Cl	none
O=C(Nc1ccccc1Cl)c1ccccc1Oc1ccc(C(F)(F)F)cc1[N+](=O)[O-]	tim10-1 inh 43.6, tim23-1 inh 55.7 (no result: Rce1 inh) | tim10-1 confirm 35.8 | tim23-1 confirm 50.6
Cc1cccc(C(=O)NNC(=S)NC(=O)c2cccs2)c1	none (no result: Rce1 inh)
O=C(COC(=O)C1CCN(c2ccc(C(F)(F)F)cn2)CC1)Nc1ccc(Cl)cc1	tim10-1 inh 43.3, tim23-1 inh 55.8 (no result: PfHsp90 set2) | tim10-1 confirm 46.1 | tim23-1 confirm 59.6
Nc1cccc2c1C(=O)N(C(=O)/C=C/c1cccc(F)c1)C2=O	TIM10 inh 50.2, tim10-1 inh 69.4, tim23-1 inh 81.9 | tim10-1 confirm 59.3 | tim10 confirm 39.5 | tim23-1 confirm 86.7
COc1ccc(Cl)cc1NC(=S)NCCc1ccc(S(N)(=O)=O)cc1	none
Cn1ccsc1=NC(=O)c1ccc([N+](=O)[O-])o1	tim10-1 inh 50, tim23-1 inh 57 | tim10-1 confirm inactive | tim23-1 confirm 58
CCC/C=C1/CCCOC(C(=O)NCc2ccc(C)o2)(C(F)(F)F)C1 (configuration not stated)	none (no result: Rce1 inh)
O=C(/C=C/c1ccccn1)c1cc(Br)ccc1O	PfHsp90 set2 104.2, TIM10 inh 72.4, tim10-1 inh 69.8, tim23-1 inh 78.1 | tim10-1 confirm 62.0 | tim10 confirm 67.9 | tim23-1 confirm 75.4
O=C1CN(C(=O)CNCc2ccccc2Cl)c2ccccc2N1	none
CCn1c(NCc2cccs2)nc2ccccc21	none
O=C(COC(=O)C1CC(=O)N(Cc2ccccc2)C1)Nc1ccccc1F (configuration not stated)	none
CCC(CO)Nc1ncnc2c1cnn2-c1ccc(Cl)cc1 (configuration not stated)	none
Oc1c(Cl)cc(Cl)cc1C=Nc1ccc2c(c1)OCCO2	TIM10 inh 46.7, tim10-1 inh 46.5, tim23-1 inh 77.2 (no result: PfHsp90 set2) | tim10-1 confirm inactive | tim10 confirm 31.9 | tim23-1 confirm 80.7
Cc1nc(SCC(=O)Nc2nnc(C(C)C)s2)n[nH]1	none
COc1ccc(C(=O)Sc2nncc3ccccc23)cc1	TIM10 inh 41.6, tim10-1 inh 44.9 (no result: Rce1 inh) | tim10-1 confirm inactive | tim10 confirm 41.4

Compound activity deposited in PubChem BioAssay by several laboratories.
